Results taken from PubChem BioAssay (Tox21).
“And” between values parts separate entries of the source, which are not always exact repeats. Identical values can stand only once. Results filed as inconclusive are left out. Where a call stands in place of a potency, no number is given. Some structures have more than one record in an assay (separate samples or runs), and their calls can disagree. The source made the active and inactive calls. Calls follow the shape of the dose curve; as a rule, active = well fitted cell-killing curve with a large enough effect in the repeat runs; inconclusive = weak or mixed curves, or effect the other way; inactive = flat fitted curve, though single readings scatter.

Test: qHTS RealTime-Glo MT Cell Viability Assay in HEK293 cells - 24 hour (AID 1224886); also: nearly all actives have a fitted effect of over 50% in size
Conditions: RealTime-Glo luminescence; series mostly up to 76.8 µM
From the text: National Center for Advancing Translational Sciences [NCATS]
NIH Chemical Genomics Center [NCGC]
U.S. Environmental Protection Agency [EPA]
National Institutes of Environmental Health Sciences [NIEHS]
National Toxicology Program [NTP]
U.S. Food and Drug Administration [FDA]
Measure of cell viability is critical in the cell-base assay. Analysis of cell viability is necessary for the characterization of cell responses to cytotoxic drugs and environmental stress. A RealTime-Glo MT Cell Viability Assay to monitor cell viability in real time of continues cell culture during 40 hours of compound treatment was used to screen Tox21 10K library compounds in Hek293 cells. The RealTime-Glo MT Cell Viability Assay is a nonlytic, homogeneous, bioluminescent method to measure cell viability in real time using a simple, plate-based method. The assay involves adding NanoLuc luciferase and a cell-permeant prosubstrate to cells in culture. Viable cells reduce the proprietary prosubstrate to generate a substrate for NanoLuc luciferase. This substrate diffuses from cells into the surrounding culture medium, where it is rapidly used by the NanoLuc Enzyme to produce a luminescent signal. The signal correlates with the number of viable cells, making the assay well suited for cytotoxicity studies.
Tox21 Assay Protocol Summary:
The mixture of Hek293 cell suspension and reagents were dispensed at 600cells/6 ul/well in 1536-well tissue culture treated black solid bottom plates using a Multidrop dispenser. After the assay plates were incubated at a 37 C/5% CO2 incubator for 5 hours, 23 nL of compounds dissolved in DMSO, positive and negative controls was transferred to the assay plate by a pintool work station. The plates were incubated at 37 C for 40 hours. The luminescence intensity were measured at 0h, 8h, 16h, 24h, 32h and 40h time points using ViewLux plate reader during compound treatment.
Potency is read from the fitted curve at half-maximal effect.

| Compound | Potency |
| --- | --- |
| O=NN(c1ccccc1)c1ccccc1 | inactive |
| CNC(=O)CSP(=S)(OC)OC | inactive |
| C[N+](C)(C)C | inactive |
| CCC[CH2][Sn]([Cl])([Cl])[CH2]CCC | 111 nM (active) and 138 nM (active) |
| CCOP(=O)(OCC)OCC | inactive |
| CCCCCCCCCc1ccc(O)cc1 | 7.84 µM (active) and 4.9 µM (active) |
| CC[n+]1c(-c2ccccc2)c2cc(N)ccc2c2ccc(N)cc21 | 6.89 µM (active) and 9.52 µM (active) |
| CC(C)COC(=O)c1ccccc1C(=O)OCC(C)C | inactive |
| CCCCOC(=O)COC(=O)c1ccccc1C(=O)OCCCC | inactive |
| CCCCSP(=O)(SCCCC)SCCCC | inactive |
| CNC(=O)Oc1cccc2c1OC(C)(C)C2 | inactive |
| CCNCC | inactive |
| CN(C)P(=O)(N(C)C)N(C)C | inactive |
| ClCC(Cl)CCl | inactive |
| O=[N+]([O-])c1ccc(Cl)c([N+](=O)[O-])c1 | 11.1 µM (active) and 12.3 µM (active) |
| CNC(=S)S | inactive |
| CC(C)(O)C(=O)Nc1ccc([N+](=O)[O-])c(C(F)(F)F)c1 | 25.1 µM (active) and 17.9 µM (active) |
| COc1ccc(C=O)cc1OC | inactive |
| CC1CC(=O)O1 (stereo not given) | inactive |
| CCC/C=N/O | inactive |

| Compound | Potency |
| --- | --- |
| Clc1ccc(C(Cl)(Cl)Cl)cc1 | inactive |
| CC(C)(O)C#N | inactive |
| CN(C)c1nc(=O)n(C2CCCCC2)c(=O)n1C | inactive |
| Oc1ccc(Cl)cc1Cc1ccccc1 | 21.9 µM (active) and 19.7 µM (active) |
| CCC(=O)Nc1ccc(Cl)c(Cl)c1 | 44.5 µM (active) and 43.6 µM (active) |
| CCOP(=O)(O)OCC (tested in a mixture with another compound) | inactive and 8.64 µM (active) |
| NN=C(N)N | inactive |
| N#CC(c1ccccc1)c1ccccc1 | inactive |
| CC(C)(C#N)N=NC(C)(C)C#N | inactive |
| C=CC(=O)OCC(CC)(COC(=O)C=C)COC(=O)C=C | 4 µM (active) and 11 µM (active) |
| NC(=O)CN1CCCC1=O | inactive |
| C=C(C)C#N | inactive and 13.8 µM (active) |
| COc1ccc(CO)cc1 | inactive |
| Cc1ccc([N+](=O)[O-])cc1 | inactive |
| CCN(CC)C(=O)C(C)Oc1cccc2ccccc12 (stereo not given) | inactive |
| N#Cc1cccnc1 | inactive |
| CC(C)(c1ccccc1)c1ccc(O)c(C(C)(C)c2ccccc2)c1 | 19.3 µM (active) and 30.9 µM (active) |
| CCCCCCCCCCCCCl | inactive |
| CC(C)Nc1nc(Cl)nc(NC(C)C)n1 | inactive |
| Cl | inactive |
